Data published in PubChem BioAssay (NCI).
Compounds without any hit were thinned out: in the full panel of roughly 83,000, 20% have a hit.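 In brief: 96-well plates, 48 h treatment, single concentration, percent growth endpoint.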 A number with no mark means an inactive call. Activity calls are given as the source filed them. Rule for the calls: active = growth percent below 10; inactive = the rest.

How the values were obtained:
Assay in all cases: NCI-60 one-dose screen, 48 h (100 = growth as untreated, 0 = no growth, -100 = all killed)
Conditions in all cases: 10 µM unless noted
SR leukemia = tested on: SR leukemia
RPMI-8226 leukemia = tested on: RPMI-8226 leukemia
OVCAR-8 ovarian = tested on: OVCAR-8 ovarian
OVCAR-5 ovarian = tested on: OVCAR-5 ovarian
OVCAR-4 ovarian = tested on: OVCAR-4 ovarian
SK-OV-3 ovarian = tested on: SK-OV-3 ovarian
IGROV1 ovarian = tested on: IGROV1 ovarian
OVCAR-3 ovarian = tested on: OVCAR-3 ovarian
HS 578T breast = tested on: HS 578T breast
NCI/ADR-RES ovarian = tested on: NCI/ADR-RES ovarian
T-47D breast = tested on: T-47D breast
BT-549 breast = tested on: BT-549 breast
MDA-MB-435 melanoma = tested on: MDA-MB-435 melanoma
SW-620 colon = tested on: SW-620 colon
HCT-116 colon = tested on: HCT-116 colon
HCC-2998 colon = tested on: HCC-2998 colon
KM12 colon = tested on: KM12 colon
MDA-MB-468 breast = tested on: MDA-MB-468 breast
MCF7 breast = tested on: MCF7 breast

Structure (SMILES) | growth (SR leukemia) | growth (RPMI-8226 leukemia) | growth (OVCAR-8 ovarian) | growth (OVCAR-5 ovarian) | growth (OVCAR-4 ovarian) | growth (SK-OV-3 ovarian) | growth (IGROV1 ovarian) | growth (OVCAR-3 ovarian) | growth (HS 578T breast) | growth (NCI/ADR-RES ovarian) | growth (T-47D breast) | growth (BT-549 breast) | growth (MDA-MB-435 melanoma) | growth (SW-620 colon) | growth (HCT-116 colon) | growth (HCC-2998 colon) | growth (KM12 colon) | growth (MDA-MB-468 breast) | growth (MCF7 breast)
COc1c(F)ccc(C(=O)Nc2ccc3nc(NC(=O)C4CCCN(S(=O)(=O)c5ccc(C#N)cc5)C4)sc3c2)c1F (centres undefined) | 74.4% | 70.1% | 111% | 103% | 86.3% | 103% | 97.1% | 102% | 79.1% | 96.1% | 61.9% | 75.8% | 105% | 102% | 74% | 119% | 96.3% | 86.2% | 
Cn1cc(-c2cc3nc(-c4cn(C)c5ncc(Br)cc45)cc(N)n3n2)c2ccccc21 | -20.7% (active) | -2.62% (active) | -10.9% (active) | -49.5% (active) | 20% | -24% (active) | -23.8% (active) | -18.5% (active) | -19.7% (active) | -23.5% (active) | -40.9% (active) | -73% (active) | -70.8% (active) | -48% (active) | -100% (active) | -89% (active) | -55.5% (active) | -78.9% (active) | 
CCCSc1nc(Nc2ccc(S(N)(=O)=O)cc2)c(C#N)c(-c2ccc(Cl)cc2)n1 | 18.5% | 11.2% | 15.2% | 61.1% | 7.47% (active) | -32.6% (active) | 43% | 31.7% | 12.5% | 26.8% | 86.5% | 77.7% | 48% | 37.6% | -67.1% (active) | 8.65% (active) | 41.7% | 17.3% | 
Cc1ccc(-c2nc(C#N)c(S(=O)(=O)N3CCN(S(=O)(=O)c4ccccc4)CC3)o2)cc1 | -48.1% (active) | -24.5% (active) | 1.2% (active) | 19.5% | -1.2% (active) | 115% | -63.6% (active) | 1.2% (active) | 65.5% | 4.76% (active) | -1.54% (active) | -19% (active) | 30.1% | -86.9% (active) | -81.4% (active) |  | 77.4% | -49.3% (active) | -30.6% (active)
CCCCSc1nc(Nc2ccc(S(N)(=O)=O)cc2)c(C#N)c(-c2ccc(Cl)cc2)n1 | 19.4% | 52.7% | -2.51% (active) | 51.5% | 2.66% (active) | 30.4% | 37.5% | 54.1% | 64.8% | 16.4% | 75.5% | 96.1% | 56.2% | 37.3% | 1.12% (active) | 64% | 74.7% | 76% | 
CCCCCCCCc1ccc(C(=O)Nc2cccc(P(=O)(O)O)c2)cc1 | 87.7% | 96.4% | 99.7% | 116% | 111% | 112% | 108% | 106% | 102% | 101% | 125% | 110% | 103% | 100% | 94.3% |  | 103% | 88.7% | 91.8%
COc1ccc(NC(=O)[C@H](CO)NC(=O)OC(C)(C)C)cc1C(=O)Nc1cccc(C2CC(=O)c3c(cc(OC)c(OC)c3OC)O2)c1 (some centres undefined) | 25.3% | 23% | 26.3% | 113% | 57.7% | 87.8% | 43.1% | 47.7% | 53.6% | 71.6% | 25.8% | 12.7% | 41.1% | 73.9% | 32.3% |  | 43.8% | 36.2% | 30%
CC(=O)Nc1ccc(-c2nc3cc(-c4ccc(O)cc4)ccc3n2C)cc1 | 23.1% | 41.3% | 54.8% | 74.2% | 54.5% | 94.5% | 34.8% | 49% | 66.1% | 55.3% | 50.8% | 65.6% | 50.2% | 66% | 29% |  | 57.8% | 58.3% | 24.7%
Clc1cccc(N/N=C/c2c[nH]c3ccc(Br)cc23)n1 | -14% (active) | 1.81% (active) | 42% | 14% | 61% | 25.3% | -33.2% (active) | 18.6% | 32.9% | 2.49% (active) | 22% | -6.46% (active) | -0.779% (active) | 6.71% (active) | 8.25% (active) | -9.69% (active) | 4.64% (active) | -10.3% (active) | 
Cn1cc(-c2cc(N)n3nc(-c4c[nH]c5ccccc45)cc3n2)c2cc(Br)cnc21 | -29.5% (active) | -14.8% (active) | -22.6% (active) | -77.6% (active) | 5.89% (active) | -34.6% (active) | -41.9% (active) | -66% (active) | -17.5% (active) | -44.6% (active) | -56% (active) | -87.8% (active) | -79.3% (active) | -69.1% (active) | -90.7% (active) | -94.3% (active) | -60.9% (active) | -88.5% (active) | 
COc1c(F)ccc(C(=O)Nc2ccc3nc(NC(=O)C4CCCN(S(=O)(=O)c5ccc(C(F)(F)F)cc5)C4)sc3c2)c1F (centres undefined) | 43.4% | 54.3% | 95.8% | 100% | 69.1% | 103% | 70.5% | 78.2% | 51.4% | 80% | 59.7% | 68.7% | 94.2% | 95.1% | 63.4% | 99.2% | 75.2% | 104% | 
COc1cccc(/C=C/c2nc3ccccc3c(=O)n2CC(=O)Nc2ccc(Cl)cc2)c1 | 79.7% | 88.3% | 48.8% | 73.5% | -11.4% (active) | 76.8% | 77.3% | 35.5% | 32.8% | 69.3% | 6.29% (active) | 86.8% | 95.4% | 68.1% | 38.4% |  | 77.8% | 108% | 
O=C(Cn1c(/C=C/c2ccccc2)nc2ccccc2c1=O)Nc1ccc(Cl)cc1 | 87.6% | 86.8% | 58.3% | 68.7% | -22.4% (active) | 40.2% | 67.7% | 29.2% | 37.8% | 66.6% | -11.5% (active) | 89% | 85.2% | 72.1% | 30.4% | 99.2% | 84.3% | 57.3% | 
O=C(c1ccc(OCCN2CCOCC2)cc1)C1[C@H](c2ccc(Cl)cc2)[C@@H](c2ccccc2)NC12C(=O)Nc1ccc(Cl)cc12 (some centres undefined) | -46.3% (active) | 15.5% | 39% | 50.5% | 48.3% | 50.1% | 24% | 40.4% |  | 24.5% | 34.6% | 57.1% | 42% | 41.5% | 11.5% | -30% (active) | 16.4% | -7.83% (active) | 4.28% (active)
Cn1cc(-c2cc3nc(-c4cn(C)c5ncccc45)cc(N)n3n2)c2ccccc21 | -28.8% (active) | -19.1% (active) | 10.2% | 48.9% | 3.01% (active) | 42.8% | 0.888% (active) | 6.85% (active) | -13% (active) | 31.2% | 35.1% | -34.7% (active) | 29.7% | 20.2% | -20% (active) | 5.15% (active) | 36.2% | -24.7% (active) | 
CCOC(=O)c1ccc(Nc2nc(NN)nc(-c3ccc(OC)cc3)c2C#N)cc1 | 97.2% | 92% | 116% | 104% | 104% | 119% | 108% | 107% | 104% | 113% | 84.9% | 116% | 62.6% | 104% | 101% |  | 93.9% | 119% | 
O=c1[nH]c2ccc(Cl)cc2cc1CSc1nccc(-c2ccc(Cl)cc2)n1 | 88.6% | 71.3% | 42.9% | 66.4% | 38.9% | 69.2% | 59.3% | 86.6% | 33.8% | 56.7% | 41.6% | 23.9% | 76.5% | 73.4% | 30.3% | 61.7% | 69.7% | 29.7% | 
